PG9 Ab binder: PG9 antibody binding by small molecule; hit rate 0.43% among 360,000; TR-FRET gp120-PG9 antibody binding; inhibition, % at 6.7 µM; in the data active = inhibition above about 8.5%
NR1D1 modulator: Rev-erb alpha (human) modulation; P20393; hit rate 0.79% among 370,000; Rev-erbα–FITC-DNA binding, fluorescence polarization, 90 min; activity, % at 10 µM;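 active = activity above about 14%, limit read from the data; passing the limit was not always enough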;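 also: 0% = DMSO wells with 35 nM protein and 100% = DMSO wells with 750 nM protein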
NPR2 activator: GC-B (human) receptor activation; AID 1920062; P20594; HEK293-GC-B cells, CNP EC30, cGMP TR-FRET; 0% at EC30 CNP, 100% saturating CNP; activation, % at 10 µM; hit rate 0.11% among 370,000;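 active = activation at 10 µM reaching about 35% in either raw or pattern-adjusted values, limit read from the data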
NPR1 activator: GC-A (human) enzyme activation; P16066; HEK293 GC-A cells, cGMP TR-FRET, EC30 ANP; 0% at EC30 ANP, 100% saturating ANP; activation, % at 10 µM; hit rate 0.14% among 370,000; in the data active = activation above about 40%
Target sequence (P16066 whole entry, looked up): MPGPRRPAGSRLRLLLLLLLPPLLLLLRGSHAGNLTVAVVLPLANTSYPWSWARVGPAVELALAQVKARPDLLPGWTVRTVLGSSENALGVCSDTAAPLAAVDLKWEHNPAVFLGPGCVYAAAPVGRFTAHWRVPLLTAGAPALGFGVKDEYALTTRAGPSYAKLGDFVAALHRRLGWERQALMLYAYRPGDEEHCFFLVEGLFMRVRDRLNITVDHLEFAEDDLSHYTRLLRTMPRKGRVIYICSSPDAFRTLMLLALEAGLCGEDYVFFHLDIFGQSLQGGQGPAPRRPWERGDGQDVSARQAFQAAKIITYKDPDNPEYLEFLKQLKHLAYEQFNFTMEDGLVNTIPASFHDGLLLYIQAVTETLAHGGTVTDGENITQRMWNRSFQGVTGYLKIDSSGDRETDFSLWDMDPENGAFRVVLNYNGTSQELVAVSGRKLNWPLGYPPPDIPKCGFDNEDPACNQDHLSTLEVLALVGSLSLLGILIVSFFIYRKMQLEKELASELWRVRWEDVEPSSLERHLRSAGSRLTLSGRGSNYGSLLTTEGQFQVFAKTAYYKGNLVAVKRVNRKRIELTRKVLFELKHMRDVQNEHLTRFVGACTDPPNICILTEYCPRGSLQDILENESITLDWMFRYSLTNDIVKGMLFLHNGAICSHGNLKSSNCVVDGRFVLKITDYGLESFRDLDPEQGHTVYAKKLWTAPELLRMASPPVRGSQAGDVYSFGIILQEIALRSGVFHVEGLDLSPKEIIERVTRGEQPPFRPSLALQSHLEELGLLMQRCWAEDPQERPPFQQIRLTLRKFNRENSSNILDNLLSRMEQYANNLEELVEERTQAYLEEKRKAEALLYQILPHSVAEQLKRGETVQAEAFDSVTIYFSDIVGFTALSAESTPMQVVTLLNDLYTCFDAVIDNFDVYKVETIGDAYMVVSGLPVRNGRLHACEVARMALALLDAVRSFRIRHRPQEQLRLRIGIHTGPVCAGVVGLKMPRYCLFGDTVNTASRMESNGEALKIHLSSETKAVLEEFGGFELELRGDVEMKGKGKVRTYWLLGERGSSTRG
V-ATPase pHluor: yeast V-ATPase proton transport regulation by pHLuorin; S. cerevisiae, pHLuorin cytosolic pH fluorescence; response, % at 10 µM; hit rate 0.37% among 350,000; AID 504577; in the data active = response mostly above about 7.3%, no sharp cut-off; inactive = mostly below about 5.4%; also: actives read high
PG9 binder conf: confirmation of small molecules binding HIV-1 gp120 antibody PG9; TR-FRET PG9 antibody binding, biochemical; shares compounds with PG9 Ab binder; hit rate 90% among 1,500; inhibition, % at 6.7 µM; in the data active = inhibition above about 9%
PGV04 counter: counter-screen for PG9 binders: binding control antibody PGV04; shares compounds with PG9 Ab binder; hit rate 95% among 1,500; inhibition, % at 6.7 µM; AID 651604; TR-FRET PGV04 antibody-gp120 binding, biochemical; in the data active = inhibition above about 9.5%
PG9 binder DR: PG9 antibody binding, dose response; shares compounds with PG9 Ab binder; TR-FRET PG9 antibody-gp120 binding inhibition; IC50, µM; 95 tested, under 10 active; in the data active = IC50 below about 10 µM
PGV04 binding DR: counter-screen for PG9 binders: binding to control antibody PGV04; shares compounds with PG9 Ab binder; TR-FRET binding to control antibody PGV04; IC50, µM; hit rate 20% among 95
PG126 DR counter: counter-screen for PG9 binders: binding to control antibody PG126 | shares compounds with PG9 Ab binder | TR-FRET binding to antibody PG126, counterscreen | IC50, µM | hit rate 20% among 95 | AID 651939
Starred values were filed as active, the others as inactive; i = inactive; x = no result given. Sampled rows, rich in hits. Any-hit rate of the full collection: about 1.6%. Rule as the data show it, unless noted: active = IC50 below about 9 µM; inactive = the rest.

SMILES | PG9 Ab binder | NR1D1 modulator | NPR2 activator | NPR1 activator | V-ATPase pHluor | PG9 binder conf | PGV04 counter | others
O=C(C1CCN(c2ncnc3c2sc2cccc(F)c23)CC1)N1CCCCC1 | x | -9.2 | -1.3 | 0.9 | x | x | x
CCNC(=S)NNC(=O)CSc1nc2ccccc2c(=O)n1-c1ccc(Cl)cc1 | x | -2.1 | 4.8 | -2.7 | x | x | x
CCc1c(C(=O)Nc2cc(C)ccc2OC)[nH]c(C)c1C(C)=O | 19.9* | -1.7 | -8.4 | 0.5 | x | 18.6* | 24.1*
C=CCOc1cccc(C2C(C(=O)c3cc4ccccc4o3)=C(O)C(=O)N2c2cc(C)on2)c1 (stereo unspecified) | 16.8* | -3.3 | -9.4 | 1.8 | 1.0 | 22.2* | 35.1*
COCCCn1c(=O)/c(=C\c2ccccc2OC(F)F)s/c1=C(/C#N)C(N)=O | -2.1 | 2.3 | 3.5 | 5.5 | -16.1 | x | x
CC(C)(C)c1ccc(C(=O)Nc2ccc(Cl)cc2)cc1 | 8.6* | -4.0 | 4.1 | -2.6 | -6.1 | 15.7* | 17.8*
CC1(C)CC(=O)C=C(Nc2ccccc2NC(=O)c2cccc(F)c2F)C1 | x | -4.8 | 3.3 | -2.1 | x | x | x
COCCCn1c(=O)/c(=C\c2ccc(OC(F)F)c(OC)c2)s/c1=C(/C#N)C(N)=O | 13.8* | 2.4 | 6.6 | 7.3 | -2.4 | 36.2* | 38.9*
CCOC(=O)N1CCN(C(=O)CCCCCn2c(=S)[nH]c3cc4c(cc3c2=O)OCO4)CC1 | 8.7* | 0.5 | -1.1 | -0.3 | 0.8 | 3.0 | 15.6*
CC(C)[C@H](N)C(=O)N[C@@H](Cc1ccccc1)C(=O)N1CCC2CCN(S(=O)(=O)c3ccccc3)CC21 (stereo partly specified) | x | 6.8 | -1.5 | 1.4 | x | x | x
COc1ccc2[nH]c(=O)c(COC(=O)c3cccs3)cc2c1 | 32.7* | 3.3 | -2.3 | -1.1 | -4.5 | 16.1* | 26.5*
C=C(C)CSc1cc(C)c(C#N)c2nc3ccccc3n12 | 1.0 | -6.8 | -5.9 | 6.6 | -3.0 | x | x
O=C(Nc1c(Br)cc2c(c1Br)Cc1ccccc1-2)C(Cl)Cl | 28.1* | 13.6 | -4.5 | 13.8 | -1.9 | 24.6* | 37.9*
COC(=O)[C@]1(C)CN(C(=O)OC(C)(C)C)C2=C1C(=O)C[C@@](C)(C(=O)OC(C)(C)C)C2 | x | 1.8 | 2.4 | -0.2 | x | x | x
CCOc1cccc(NC(=O)CSc2nc(C)c3c(c2C#N)CCCC3)c1 | 12.0* | 19.3 | 2.5 | 6.4 | -0.1 | 15.5* | 28.6*
O=C1C=C(O)c2cccc3cccc1c23 | 48.7* | 1.1 | 0.4 | 26.5 | -3.7 | 39.1* | 58.1*
COC(=O)c1ccc(CNC(=O)CNC(=O)c2sc3ccccc3c2Cl)cc1 | -1.6 | 2.0 | -1.8 | -1.1 | -4.0 | x | x
O=C1Cc2c([nH]c3ccc(Br)cc23)-c2ccccc2N1 | 10.6* | -8.3 | -10.8 | -24.7 | 0.4 | 16.5* | 21.6*
Cc1ccc(S(=O)(=O)CCC(=O)N(CCCN2CCOCC2)c2nc3ccccc3s2)cc1 | 9.6* | 4.9 | -10.2 | -8.6 | -0.8 | 6.6 | 10.6*
COc1ccccc1NC(=S)N1CCN(C/C=C/c2ccccc2)CC1 | -0.9 | -1.3 | 7.8 | 4.6 | -0.4 | x | x
O=C1c2[nH]nc(-c3ccccc3O)c2C(c2cccc(Cl)c2)N1CC1CCCO1 (stereo unspecified) | 8.6* | -0.3 | -28.3 | -47.7 | 0.4 | 25.3* | 18.9* | PG9 binder DR=>67;PGV04 binding DR=>67;PG126 DR counter=>67
CSCCCNC(=O)CN1C(=O)C2CCCCN2C(=O)c2ccccc21 (stereo unspecified) | x | 5.0 | -2.4 | -2.5 | x | x | x
Cc1cc(=O)oc2cc(NC(=O)C3COc4ccccc4O3)ccc12 (stereo unspecified) | 16.1* | 10.6 | -7.3 | -3.4 | -2.5 | 38.8* | 33.3* | PG9 binder DR=>67;PGV04 binding DR=i;PG126 DR counter=i
CCn1c(NC(=O)c2cccc(Cn3cc(Cl)cn3)c2)nc2ccccc21 | 0.0 | 4.2 | -1.4 | 2.8 | 1.6 | x | x
CC(=O)c1ccc(N2CCN(C(=S)Nc3ccccc3F)CC2)cc1 | -1.9 | 3.5 | 1.2 | -0.6 | -0.2 | x | x

Screens from PubChem.
